Inconclusive results are not listed. Where a call stands in place of a potency, no number is given. Active and inactive are the calls of the source. Calls follow the shape of the dose curve; as a rule, active = well fitted cell-killing curve with a large enough effect; inconclusive = small, poorly fitted or top-dose-only effect, or effect the other way; inactive = no such curve, though single readings can be large or run the other way.

Results on twelve compounds are retold here after PubChem BioAssay (NCATS).
Potency is read from the fitted curve at half-maximal effect.

The nature of this assay: Viability qHTS for spleen associated tyrosine kinase inhibitor (SYKi) naive MV4-11 cells (AID 1963823). Also: nearly all actives have a fitted effect of over 40% in size. As to conditions: MV4-11 AML viability, CellTiter-Glo luminescence, 72 h; series mostly up to 45 µM. The method, boiled down: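 Read-out: CellTiter-Glo luminescence. Exposure: 72 hr, 37 C, 5% CO2, 95% humidity. Cells: MV4-11 without SYK inhibitor history, 500/well, qHTS format.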
A general note: Quantitative high-throughput screening tests each substance at several concentrations.
With `CC(/C=C/[C@]1(O)[C@@]2(C)CO[C@@]1(C)C[C@@H](O)C2)=C\C(=O)O[C@@H]1O[C@H](CO)[C@@H](O)[C@H](O)[C@H]1O`, the Potency entry is “inactive”. Turning to `CCCc1cc(C)[nH]c(=O)c1CNC(=O)c1cc(-c2ccnc(N3CCN(C)CC3)c2)cc2c1cnn2C(C)C`, the Potency is 14.8 µM (active).

With `C=C1CC[C@H](O)CC1=C/C=C1\CCC[C@]2(C)[C@@H]([C@H](C)/C=C/[C@H](C)C(C)C)CC[C@@H]12`, the Potency is 8.2 µM (active). The same measure for `CC12CCC(C(OC3OC(COC4OCC(O)(CO)C4O)C(O)C(O)C3O)C1)C(C)(C)O2` (configuration not stated): “inactive”.

As to `O=C(O[C@H]1[C@@H]2C=CO[C@@H](O[C@@H]3O[C@H](CO)[C@@H](O)[C@H](O)[C@H]3O)[C@@H]2[C@@]2(CO)O[C@@H]12)c1ccc(O)c(O)c1`, the Potency result is “inactive”.

With `O=C(O)c1ccnc(-c2cc(C(=O)NCCc3ccccc3)ccn2)c1`, the Potency result is “inactive”. Consider `C[C@@H]1C(=O)O[C@H]2CC34[C@H]5C[C@@H](C(C)(C)C)C36[C@@H](OC(=O)[C@@H]6O)OC4(C(=O)O5)[C@]21O` (some centres not stated), for which the Potency entry was “inactive”.

With `NS(=O)(=O)c1cc2c(cc1Cl)NC(CSCc1ccccc1)=NS2(=O)=O`, the Potency entry was “inactive”. For `COc1cc(-c2cc(-c3ccc(N4CCNCC4)cc3)cnc2C)cc(OC)c1OC` the value was 7.42 µM (active); for `Cn1cc(C2=C(c3coc4ccccc34)C(=O)NC2=O)c2cc(Br)ccc21`, 14.6 µM (active). Turning to `C=C1[C@H]2CC[C@H](C(=O)O)[C@@]23CC[C@H](C3)C1(C)C`, the Potency result was “inactive”. Consider `C=C1[C@@H](OC(C)=O)CC[C@@]2(C)[C@@H](OC(C)=O)[C@H](OC(C)=O)C3=C(C)C[C@H](OC(=O)C(C)CC)[C@@H]([C@@H](OC(C)=O)[C@H]12)C3(C)C` (some centres not stated), for which the Potency is 1.53 µM (active).
